We go through 15 sequences from paper PMC3218832.

Targets include RELARELA (p65 homodimer) (Homo sapiens, UniProt Q04206 1-307); p50p50 homodimer (Homo sapiens, UniProt P19838 7-356); RELB subunit;p50 subunit (Homo sapiens;Homo sapiens, UniProt Q01201;P19838 120-401;7-356).
Common to all, as to assay: protein binding microarray; high values mean tight binding
What all share (details): dsDNA, one strand shown

The next test concerns the target T1, p52p52 homodimer (Homo sapiens, UniProt Q00653 4-332).
T1 sequence: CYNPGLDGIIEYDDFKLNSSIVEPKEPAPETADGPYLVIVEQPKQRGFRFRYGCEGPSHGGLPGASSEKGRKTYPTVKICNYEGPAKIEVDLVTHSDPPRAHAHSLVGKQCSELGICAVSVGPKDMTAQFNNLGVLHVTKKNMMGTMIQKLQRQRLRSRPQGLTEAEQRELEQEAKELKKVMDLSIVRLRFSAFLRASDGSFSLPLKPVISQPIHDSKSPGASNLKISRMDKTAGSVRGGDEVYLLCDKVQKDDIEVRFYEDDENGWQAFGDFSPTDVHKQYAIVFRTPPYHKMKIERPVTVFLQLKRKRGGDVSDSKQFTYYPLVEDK

Test [1] concerns the target RELA (p65) subunit of heterodimer;p50 subunit (Homo sapiens;Homo sapiens, UniProt Q04206;P19838 1-307;7-356).
Test [2] deals with RELA (p65) subunit of heterodimer;p52 subunit (Homo sapiens;Homo sapiens, UniProt Q04206;Q00653 1-307;4-332).
In a further test the target is T2, RELB subunit;p52 subunit (Homo sapiens;Homo sapiens, UniProt Q01201;Q00653 120-401;4-332).
T2 sequence 1: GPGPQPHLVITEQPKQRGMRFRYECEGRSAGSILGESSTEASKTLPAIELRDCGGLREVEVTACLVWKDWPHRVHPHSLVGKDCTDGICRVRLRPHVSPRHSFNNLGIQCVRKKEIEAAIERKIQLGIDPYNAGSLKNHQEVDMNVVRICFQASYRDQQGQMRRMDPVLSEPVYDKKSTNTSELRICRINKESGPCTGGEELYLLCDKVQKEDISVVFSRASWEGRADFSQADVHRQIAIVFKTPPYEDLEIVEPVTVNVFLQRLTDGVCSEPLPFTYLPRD
T2 sequence 2: T1 sequence

Test [3] deals with C-Rel subunit;p50 subunit (Homo sapiens;Homo sapiens, UniProt Q04864;P19838 1-285;7-356).
Test [4] addresses T3, C-Rel subunit;p52 subunit (Homo sapiens;Homo sapiens, UniProt Q04864;Q00653 1-285;4-332).
T3 sequence 1: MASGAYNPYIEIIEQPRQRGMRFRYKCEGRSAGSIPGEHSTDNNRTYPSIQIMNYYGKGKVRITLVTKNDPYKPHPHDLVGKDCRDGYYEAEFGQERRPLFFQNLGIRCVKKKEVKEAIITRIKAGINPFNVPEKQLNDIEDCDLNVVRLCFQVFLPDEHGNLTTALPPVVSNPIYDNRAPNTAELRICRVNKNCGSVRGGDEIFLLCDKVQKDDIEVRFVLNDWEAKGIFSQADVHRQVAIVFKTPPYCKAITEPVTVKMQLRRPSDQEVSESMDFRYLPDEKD
T3 sequence 2: T1 sequence

p50p50 homodimer, sequence (P19838 7-356): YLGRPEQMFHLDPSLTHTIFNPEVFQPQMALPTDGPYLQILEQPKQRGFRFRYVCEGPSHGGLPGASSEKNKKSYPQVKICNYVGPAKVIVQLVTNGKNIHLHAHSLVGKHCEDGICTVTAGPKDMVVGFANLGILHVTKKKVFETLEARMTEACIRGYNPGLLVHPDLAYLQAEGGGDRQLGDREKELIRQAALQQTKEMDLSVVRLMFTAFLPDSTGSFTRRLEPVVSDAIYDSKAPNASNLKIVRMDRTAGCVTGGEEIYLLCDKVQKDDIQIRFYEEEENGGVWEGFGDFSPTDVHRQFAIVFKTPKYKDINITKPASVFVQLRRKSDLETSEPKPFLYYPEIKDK
RELA (p65) subunit of heterodimer;p50 subunit, sequence (Q04206 1-307, chain 1 of 2): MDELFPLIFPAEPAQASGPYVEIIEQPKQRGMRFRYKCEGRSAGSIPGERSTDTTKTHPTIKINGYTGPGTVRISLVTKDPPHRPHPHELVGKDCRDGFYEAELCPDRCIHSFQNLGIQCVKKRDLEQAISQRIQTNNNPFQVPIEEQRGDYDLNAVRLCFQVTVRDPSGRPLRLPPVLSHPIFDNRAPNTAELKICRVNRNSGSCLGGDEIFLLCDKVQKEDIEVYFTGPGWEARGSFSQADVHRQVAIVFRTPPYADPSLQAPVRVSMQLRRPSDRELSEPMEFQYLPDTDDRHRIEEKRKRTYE
RELA (p65) subunit of heterodimer;p50 subunit, sequence (P19838 7-356, chain 2 of 2): as the sequence (P19838 7-356) above
RELARELA (p65 homodimer), sequence (Q04206 1-307): as the sequence (Q04206 1-307, chain 1 of 2) above

On to CAGATCCCCCT, for which the binding signal with RELARELA (p65 homodimer) is -0.0668 z-score; in the test with p50p50 homodimer, 1.6 z-score; with p52p52 homodimer, 1.41 z-score; in [1], 2.39 z-score; in [2], 1.76 z-score; with RELB subunit;p50 subunit it was 2.45 z-score. Besides, the binding signal with RELB subunit;p52 subunit turned out to be 2.37 z-score; in test [3] it was 1.85 z-score; in [4], 1.37 z-score.
With GAGATACCCCT, the binding signal was -0.299 z-score with RELARELA (p65 homodimer); 0.87 z-score in the test with p50p50 homodimer; 0.576 z-score with p52p52 homodimer; 0.915 z-score in test [1]; 1.1 z-score in test [2]; 0.817 z-score with RELB subunit;p50 subunit. For the same sequence, the values for the binding signal (in the test with RELB subunit;p52 subunit; in [3]; in test [4]) were 1.63 z-score, 0.434 z-score and 0.859 z-score, respectively.
Regarding AGAAAATCCCT, the binding signal with RELARELA (p65 homodimer) stood at 1.08 z-score; with p50p50 homodimer it was 1.27 z-score; in the test with p52p52 homodimer, 1.8 z-score; in test [1], 1.28 z-score; in [2], 1.37 z-score; with RELB subunit;p50 subunit, 1.49 z-score. The binding signal with RELB subunit;p52 subunit amounted to 1.61 z-score; in test [3], 1.12 z-score; in test [4], 1.62 z-score.
Turning to AAGTGGGTCCC, the binding signal with RELARELA (p65 homodimer) was -0.651 z-score; with p50p50 homodimer, -0.324 z-score; with p52p52 homodimer it was -0.0356 z-score; in test [1], -0.468 z-score; in test [2], -0.433 z-score; in the test with RELB subunit;p50 subunit it was -0.00499 z-score. Further, the binding signal with RELB subunit;p52 subunit was -0.124 z-score; in test [3], -0.493 z-score; in test [4], -0.609 z-score.
For the sequence GAGTAGTCCCT, the binding signal in the test with RELARELA (p65 homodimer) was determined as 0.344 z-score; with p50p50 homodimer, 1.35 z-score; with p52p52 homodimer, 1.21 z-score; in [1], 0.997 z-score; in test [2], 0.922 z-score; in the test with RELB subunit;p50 subunit, 1.12 z-score. Besides, the binding signal came out at 1.06 z-score with RELB subunit;p52 subunit, 0.633 z-score in test [3] and 0.66 z-score in test [4].
As for AAAGGGTTCCT, the binding signal with RELARELA (p65 homodimer) was -0.817 z-score; with p50p50 homodimer it was -1.23 z-score; in the test with p52p52 homodimer it was -0.468 z-score; in test [1], -0.866 z-score; in test [2] it was -0.749 z-score; in the test with RELB subunit;p50 subunit, -1.03 z-score. Besides, the binding signal with RELB subunit;p52 subunit is -0.714 z-score; in [3], -0.957 z-score; in test [4] it was -0.558 z-score.
In the case of CAAGGAGCCCC, the binding signal was -0.885 z-score with RELARELA (p65 homodimer); 0.241 z-score with p50p50 homodimer; -0.0311 z-score with p52p52 homodimer; -0.1 z-score in [1]; -0.176 z-score in test [2]; 0.0779 z-score with RELB subunit;p50 subunit. Also, the values for the binding signal (in the test with RELB subunit;p52 subunit; in test [3]; in test [4]) were 0.0984 z-score, 0.121 z-score and -0.176 z-score, respectively.
As to CAGTTCTCCCT, the binding signal was 0.501 z-score in the test with RELARELA (p65 homodimer); 1.08 z-score in the test with p50p50 homodimer; 0.65 z-score with p52p52 homodimer; 0.838 z-score in test [1]; 0.551 z-score in test [2]; 1.22 z-score with RELB subunit;p50 subunit. The results for the binding signal (with RELB subunit;p52 subunit; in [3]; in test [4]) were 1.11 z-score, 0.63 z-score and 0.344 z-score, respectively.
Consider AAAGACTCCCT, for which the binding signal with RELARELA (p65 homodimer) was -0.338 z-score; in the test with p50p50 homodimer, 0.719 z-score; with p52p52 homodimer, 0.0106 z-score; in test [1] it was 0.327 z-score; in test [2] it was 0.161 z-score; in the test with RELB subunit;p50 subunit, 0.395 z-score. The binding signal with RELB subunit;p52 subunit was 0.156 z-score; in test [3], -0.0953 z-score; in [4] it was 0.0126 z-score.
With AGGTACGCCCC, the binding signal in the test with RELARELA (p65 homodimer) is -0.0324 z-score; with p50p50 homodimer, 0.221 z-score; in the test with p52p52 homodimer it was 0.402 z-score; in test [1] it was 0.321 z-score; in test [2], 0.526 z-score; in the test with RELB subunit;p50 subunit, 0.233 z-score. Moreover, the binding signal with RELB subunit;p52 subunit came to 0.441 z-score; in test [3] it was 0.444 z-score; in test [4] it was 0.674 z-score.
As for AAAATTTTCCT, the binding signal with RELARELA (p65 homodimer) is 1.75 z-score; with p50p50 homodimer it was 0.214 z-score; in the test with p52p52 homodimer, 0.0641 z-score; in test [1] it was 0.434 z-score; in test [2] it was 0.225 z-score; with RELB subunit;p50 subunit, -0.311 z-score. The figures for the binding signal (with RELB subunit;p52 subunit; in test [3]; in test [4]) were -0.176 z-score, 0.47 z-score and 0.322 z-score, respectively.
CAGGTTACCCC: the binding signal with RELARELA (p65 homodimer) turned out to be 0.269 z-score; with p50p50 homodimer, 0.178 z-score; with p52p52 homodimer, 0.0851 z-score; in test [1], 0.345 z-score; in test [2], 0.253 z-score; in the test with RELB subunit;p50 subunit it was 0.443 z-score. Further, the values for the binding signal (in the test with RELB subunit;p52 subunit; in [3]; in [4]) were 0.629 z-score, 0.552 z-score and 0.49 z-score, respectively.
Consider CAGTTGACCCT, for which the binding signal in the test with RELARELA (p65 homodimer) is -0.398 z-score; in the test with p50p50 homodimer, -0.922 z-score; with p52p52 homodimer it was -0.533 z-score; in test [1] it was -0.555 z-score; in test [2], -0.554 z-score; in the test with RELB subunit;p50 subunit, -0.526 z-score. The binding signal was -0.777 z-score in the test with RELB subunit;p52 subunit, -1.18 z-score in test [3] and -0.639 z-score in [4].
With GGATAATCCCC, the binding signal was determined as 1.81 z-score with RELARELA (p65 homodimer); 1.26 z-score with p50p50 homodimer; 2.24 z-score with p52p52 homodimer; 2.07 z-score in [1]; 1.79 z-score in test [2]; 1.79 z-score with RELB subunit;p50 subunit. In addition, the binding signal turned out to be 1.9 z-score with RELB subunit;p52 subunit, 1.51 z-score in test [3] and 1.45 z-score in test [4].
Turning to AGATGGTTCCT, the binding signal is -0.148 z-score with RELARELA (p65 homodimer); -2.29 z-score with p50p50 homodimer; -0.605 z-score in the test with p52p52 homodimer; -0.843 z-score in [1]; -0.727 z-score in test [2]; -0.879 z-score with RELB subunit;p50 subunit. The binding signal with RELB subunit;p52 subunit is -0.835 z-score; in test [3] it was -1.36 z-score; in test [4], -0.824 z-score.
